# Bioassay records: PubChem BioAssay, National Center for Advancing Translational Sciences (NCATS)
# RORgamma inh – qHTS for inhibitors of ROR gamma transcriptional activity | Nuclear receptor ROR-gamma (Mus musculus), P51450 | Drosophila S2 Gal4-RORgamma UAS-luciferase reporter, 20 h | Potency, µM (titrated, usually from 53.6 µM), for the others: top-dose activity change, negative = inhibition, hits mostly inhibitors | hit rate 5.4% among 310,000; also: nearly all actives have a fitted effect of over 60% in size
#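 Drosophila S2 cells stably expressing Gal4-DBD/mouse RORγ fusion under metallothionein promoter plus UAS-luciferase; compound 1 h, then 700 uM CuSO4 induction for 20 h at ambient temperature; inhibition read as reduced luminescence.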
# TDP1 cell CPT – qHTS for Inhibitors of human tyrosyl-DNA phosphodiesterase 1 (TDP1): qHTS in cells in presence of CPT; chicken DT40 Tdp1-/-;hTDP1 cells + 20 nM CPT, ATP luminescence, 48 h; Potency, µM (titrated, usually from 46.2 µM), without a hit: at the highest dose activity change, negative = growth inhibition, most hits filed as inhibitors; hit rate 12% among 420,000; AID 686979, 2013; also: nearly all actives have a fitted effect of over 55% in size
#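 Chicken DT40 Tdp1-/- cells complemented with human TDP1, 400 cells/well, exposed to compounds plus 20 nM camptothecin for at least 48 h at 37 C; viability read as ATP content by CellTiter-Glo luminescence.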
# VP16 counter – VP16 counterscreen qHTS for inhibitors of ROR gamma transcriptional activity; Drosophila S2 Gal4-VP16 UAS-luciferase, luminescence, 20 h; Potency, µM (doses to about 53.6 µM), for inactives: at the top dose activity, negative = inhibition, actives largely listed as inhibitors; hit rate 3.5% among 310,000; AID 2546, 2010;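 also: Gal4-VP16 expression switched on by copper sulfate through the metallothionein promoter; nearly all actives have a fitted effect of over 50% in size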
# TDP1 cell noCPT – qHTS for Inhibitors of human tyrosyl-DNA phosphodiesterase 1 (TDP1): qHTS in cells in absence of CPT | Potency, µM (series often up to 46.2 µM), for inactives: top-dose activity change, negative = growth inhibition, actives largely listed as inhibitors | DT40 Tdp1-/- hTDP1 cells, no CPT, ATP luminescence, 48 h | hit rate 15% among 420,000; also: nearly all actives have a fitted effect of over 55% in size
#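 Chicken DT40 Tdp1-/- cells stably complemented with human TDP1 were seeded at 400 cells/well with DMSO in place of 20 nM camptothecin. After compound pinning, cells grew at least 48 hr at 37 °C; viability read by CellTiter-Glo luminescence.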
# TDP1 block – qHTS Assay for Inhibitors of Tyrosyl-DNA Phosphodiesterase (TDP1) | AID 485290, 2010 | Potency, µM (series often up to 130 µM), without a hit: at the top dose activity change, negative = inhibition, actives largely listed as inhibitors | Tyrosyl-DNA phosphodiesterase 1 (Homo sapiens), Q9NUW8 | hit rate 0.28% among 350,000 | recombinant TDP1, AlphaScreen DNA substrate cleavage; also: nearly all actives have a fitted effect of over 40% in size
# Target sequence (Q9NUW8 whole entry, looked up): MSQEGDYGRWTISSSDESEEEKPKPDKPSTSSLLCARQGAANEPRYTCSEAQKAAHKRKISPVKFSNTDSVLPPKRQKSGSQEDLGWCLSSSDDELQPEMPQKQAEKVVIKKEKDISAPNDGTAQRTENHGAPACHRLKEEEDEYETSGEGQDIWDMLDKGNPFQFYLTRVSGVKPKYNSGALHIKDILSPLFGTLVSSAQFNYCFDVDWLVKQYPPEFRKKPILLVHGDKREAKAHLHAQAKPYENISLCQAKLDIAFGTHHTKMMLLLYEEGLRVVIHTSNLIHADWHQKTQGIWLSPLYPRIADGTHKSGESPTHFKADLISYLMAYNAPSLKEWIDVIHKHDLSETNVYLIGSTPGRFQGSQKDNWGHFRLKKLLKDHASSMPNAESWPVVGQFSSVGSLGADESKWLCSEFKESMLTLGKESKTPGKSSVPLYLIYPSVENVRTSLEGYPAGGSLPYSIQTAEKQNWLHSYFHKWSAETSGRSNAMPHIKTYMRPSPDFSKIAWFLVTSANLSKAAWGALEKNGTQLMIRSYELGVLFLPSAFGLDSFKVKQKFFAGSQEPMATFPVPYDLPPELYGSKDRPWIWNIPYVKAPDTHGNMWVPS
#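 Here, a 5' biotin and 3' phosphotyrosine-FITC DNA oligonucleotide reports Tdp1 activity: intact substrate bridges AlphaScreen beads, while cleavage leaves a 3' phosphate and drops signal. All incubations at room temperature.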
# An asterisk follows results filed as active; ? = inconclusive; nt = no result shown. Rows were chosen to be rich in hits. Some 19% of all compounds tested hit in one or more screens of this group. Calls follow the shape of the dose curve; as a rule, active = well fitted curve in the direction sought with a large enough effect; inconclusive = small, poorly fitted or top-dose-only effect, or another doubt; inactive = no such curve, though single readings can be large; an effect the other way counts as inactive or inconclusive. % is scaled to controls: 0 for no effect and ±100 for the full control effect; potency is read from the fitted curve at half-maximal effect.
SMILES,RORgamma inh,TDP1 cell CPT,VP16 counter,TDP1 cell noCPT,TDP1 block
COc1ccc2c(c1)Oc1ncn(CCN3CCOCC3)c(=N)c1C2c1ccc(OC)c(OC)c1 (stereo not given),nt,nt,nt,nt,2%
COc1ccc(/C=N/S(=O)(=O)c2ccc(C)cc2)cc1,6%,1%,2%,8%,0%
Cc1ncc(CO)c(CNc2ccc(Oc3ccccc3)cc2)c1O,24%,13µM*,?,6.5µM*,nt
CCOC(=O)[C@@H]1[C@H]2COc3ccccc3[C@@H]2N2C(=O)N(c3ccc(C)cc3)C(=O)[C@]12C,4%,-20%,-2%,-14%,nt
Cc1cccc(C)c1C(O)c1ncc(-c2ccccc2F)[nH]1 (stereo not given),nt,21µM*,nt,?,nt
CN(CC(=O)Nc1ccc(Cl)c(Cl)c1)C(=O)/C=C/c1ccc(F)cc1,-3%,-9%,5%,-25%,3%
O=C(c1cnc(Cl)c(Cl)c1)N1CCN(S(=O)(=O)c2ccc3ccccc3c2)CC1,nt,?,nt,16µM*,4%
C=CC[C@]12CC=CC(=O)[C@@]1(O)O[C@H](c1ccc(OC)c(OC)c1)[C@H]2C,nt,10µM*,nt,5.8µM*,nt
O=C(Nc1nc(-c2ccc(F)c(F)c2)cs1)C1=COCCO1,nt,?,nt,?,3%
CCOc1cc(NC(=O)c2ccco2)c(OCC)cc1NC(=O)COc1ccccc1C,nt,4.6µM*,nt,4.1µM*,nt
CCN(C(=O)C1CCC(CNS(=O)(=O)c2cccc3nsnc23)CC1)c1ccccc1 (stereo not given),nt,?,nt,23µM*,8%
Cc1ccc(-n2ncc(C(=O)O)c2C2CCN(C(=O)OC(C)(C)C)CC2)cc1,14%,-9%,1%,-29%,0%
CCc1nc(N2CCCCC2C)c2oc3ccccc3c2n1 (stereo not given),18µM*,29µM*,?,26µM*,-3%
COc1ccc2c(CNCc3cccs3)c(C(=O)O)n(Cc3ccc(F)cc3)c2c1,nt,18µM*,nt,9.2µM*,3%
COc1cnc(-c2ccccn2)[nH]c1=O,-24%,23%,0%,2%,8%
CC(=O)N1c2ccccc2N=C(c2ccc(C(F)(F)F)cc2)C1C(=O)NC(C)C (stereo not given),nt,21µM*,nt,23µM*,nt
O=C(NCCc1ccccc1)c1ccc(Cl)cc1[N+](=O)[O-],31%,-2%,13%,-14%,nt
Cc1coc2c1c(C)cc1oc(=O)c(CC(=O)N[C@@H](CC(C)C)C(=O)O)c(C)c12,11%,-10%,15%,5%,nt
CCNC(=O)c1cc2c(c(-c3cccc(-c4cccnc4)c3)n1)[C@H](CCO)N(S(C)(=O)=O)C2,nt,4.6µM*,nt,4.1µM*,nt
COc1ccccc1CNC(=O)c1ccc(NS(C)(=O)=O)cc1,1%,-16%,5%,-6%,2%
COc1ccc(Br)cc1S(=O)(=O)n1ccnc1,-1%,-9%,-5%,-24%,5%
COc1ccccc1N(CC(=O)Nc1ccc2c(c1)OCO2)S(=O)(=O)c1ccccc1,14%,?,-13%,13µM*,4%
CC(=O)c1cccc(NC(=O)c2cc(-c3ccncc3)nc3ccccc23)c1,nt,?,nt,18µM*,3%
COCCN(Cc1cc2c(C)cc(C)cc2nc1Cl)C(=O)c1ccccc1F,2%,10µM*,-6%,8.2µM*,0%
COc1cccc(Cn2c(=O)c(-c3cccs3)nc3cnc(N4CCNCC4)nc32)c1,?,?,?,18µM*,nt
COc1ccc(Cl)cc1S(=O)(=O)N1CCN(C)CC1,0%,31%,-2%,11%,2%
CCN1C(=O)N[C@H](c2ccc(Br)cc2)C(C(C)=O)=C1C,?,21µM*,?,16µM*,4%
COc1cccc(CNC(=O)C(C)n2c(=O)cc(-c3ccccc3)c3c(C)nn(C)c32)c1 (stereo not given),nt,?,nt,-49%,7%
